Assay results as given in PubChem BioAssay AID1159580 (chemical genetic matrix, 2015).
Screen size: about 5,500 compounds; about 2,000 (36%) were called active. Not shown: some 18% with an inconclusive outcome. Cut-off read from the data, not from the text of the source: active = normalized growth mostly below about 0.91 (no sharp cut-off); inconclusive = no clear call, values can overlap the other calls; inactive = mostly above about 0.92. This is one part of the list.

Assay: chemical genetic growth profiling, strain panel (AID 1159580);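 note: tested at 20 µM; growth read once vehicle control cultures reached saturation at 30 °C; 1 = growth at the plate median or of vehicle wells; lower values mean less growth of the strain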
Details: S. cerevisiae deletion strains, growth OD
[1] = locus YAR019C, strain CDC15, hits give low values
[2] = locus YBL105C, strain PKC1, hits give low values
[3] = locus YBR135W, strain CKS1, hits give low values
[4] = locus YBR136W, strain MEC1, hits give low values
[5] = locus YBR160W, strain CDC28, hits give low values
[6] = locus YDL017W, strain CDC7, hits give low values
[7] = locus YDL028C, strain MPS1, hits give low values
[8] = locus YDL101C, strain DUN1, hits give low values
[9] = locus YDL108W, strain KIN28, hits give low values
[10] = locus YDL132W, strain cdc53, hits give low values
[11] = locus YDL214C, strain PRR2, hits give low values
[12] = locus YDR052C, strain DBF4, hits give low values
[13] = locus YDR054C, strain cdc34, hits give low values
[14] = locus YDR226W, strain ADK1, hits give low values
[15] = locus YDR477W, strain SNF1, hits give low values
[16] = locus YER123W, strain YCK3, hits give low values
[17] = locus YER133W, strain GLC7, hits give low values
[18] = locus YFL009W, strain cdc4, hits give low values
[19] = locus YFL029C, strain CAK1, hits give low values
[20] = locus YFR003C, strain YPI1, hits give low values
[21] = locus YFR019W, strain FAB1, hits give low values
[22] = locus YFR028C, strain CDC14, hits give low values
[23] = locus YGR040W, strain KSS1, hits give low values
[24] = locus YGR052W, strain FMP48, hits give low values
[25] = locus YGR092W, strain DBF2, hits give low values
[26] = locus YHR030C, strain SLT2, hits give low values
[27] = locus YHR079C, strain IRE1, hits give low values
[28] = locus YHR082C, strain KSP1, hits give low values
[29] = locus YHR205W, strain SCH9, hits give low values
[30] = locus YIL147C, strain SLN1, hits give low values
[31] = locus YJL095W, strain BCK1, hits give low values
[32] = locus YJL128C, strain PBS2, hits give low values
[33] = locus YJL157C, strain FAR1, hits give low values
[34] = locus YJR016C, strain ILV3, hits give low values
[35] = locus YJR066W, strain TOR1 (second series), hits give low values
[36] = locus YJR066W, strain TOR1, hits give low values
[37] = locus YKL048C, strain ELM1, hits give low values
[38] = locus YKL067W, strain YNK1, hits give low values
[39] = locus YKL101W, strain HSL1, hits give low values
[40] = locus YKL193C, strain SDS22, hits give low values
[41] = locus YKL203C, strain TOR2, hits give low values
[42] = locus YLR113W, strain HOG1, hits give low values
[43] = locus YLR133W, strain CKI1, hits give low values
[44] = locus YLR403W, strain SFP1, hits give low values
[45] = locus YML070W, strain DAK1, hits give low values
[46] = locus YMR001C, strain CDC5, hits give low values
[47] = locus YMR205C, strain PFK2 (second series), hits give low values
[48] = locus YMR277W, strain FCP1, hits give low values
[49] = locus YNL006W, strain LST8, hits give low values
[50] = locus YNL020C, strain ARK1, hits give low values
[51] = locus YNL161W, strain CBK1, hits give low values
[52] = locus YNL183C, strain NPR1, hits give low values
[53] = locus YNL207W, strain RIO2, hits give low values
[54] = locus YNL222W, strain SSU72, hits give low values
[55] = locus YNL307C, strain MCK1 (second series), hits give low values
[56] = locus YOL078W, strain AVO1, hits give low values
[57] = locus YOL136C, strain PFK27, hits give low values
[58] = locus YOR061W, strain CKA2, hits give low values
[59] = locus YOR119C, strain RIO1, hits give low values
[60] = locus YOR231W, strain MKK1, hits give low values
[61] = locus YOR329C, strain SCD5, hits give low values
[62] = locus YPL031C, strain PHO85, hits give low values
[63] = locus YPL153C, strain RAD53, hits give low values
[64] = locus YPL204W, strain HRR25, hits give low values
[65] = locus YPL209C, strain IPL1, hits give low values
[66] = locus YPL256C, strain CLN2, hits give low values
[67] = locus YPR025C, strain CCL1, hits give low values
[68] = locus YPR106W, strain ISR1, hits give low values
[69] = locus YPR111W, strain DBF20, hits give low values
[70] = strain NNK1, hits give low values
[71] = strain TSCII, hits give low values

Measured: normalized growth

S=C(NNC(=S)NC1CC2C=CC1C2)Nc1ccc(Br)c(Cl)c1 (configuration not stated)
inactive: [1] 0.981 | [2] 0.987 | [3] 0.986 | [4] 0.976 | [5] 0.984 | [6] 0.986 | [7] 0.979 | [8] 0.989 | [9] 0.989 | [10] 0.987 | [11] 0.948 | [12] 0.994 | [13] 0.976 | [14] 0.982 | [15] 0.932 | [16] 0.931 | [17] 0.922 | [18] 0.98 | [19] 0.982 | [20] 0.985 | [21] 0.993 | [22] 0.986 | [23] 0.939 | [24] 0.954 | [25] 0.922 | [26] 0.889 | [27] 0.954 | [28] 1.03 | [29] 0.972 | [30] 0.983 | [31] 0.927 | [32] 0.943 | [33] 0.927 | [34] 0.984 | [35] 0.972 | [36] 1.05 | [37] 0.982 | [38] 0.94 | [39] 0.961 | [40] 0.975 | [41] 0.994 | [42] 0.896 | [43] 0.959 | [44] 0.939 | [45] 0.942 | [46] 0.984 | [47] 0.957 | [48] 0.983 | [49] 0.984 | [50] 0.952 | [51] 0.982 | [52] 1.04 | [53] 0.977 | [54] 0.991 | [55] 0.956 | [56] 0.984 | [57] 0.964 | [58] 0.947 | [59] 0.994 | [60] 0.963 | [61] 0.993 | [62] 0.928 | [63] 0.932 | [64] 0.939 | [65] 0.986 | [66] 0.987 | [67] 0.987 | [68] 0.981 | [69] 0.983 | [70] 0.983 | [71] 0.985

COc1cccc(NC(=S)NC2CC(C)CC(C)(C)C2)c1 (configuration not stated)
inactive: [1] 0.986 | [2] 0.986 | [3] 0.973 | [4] 0.985 | [5] 0.978 | [6] 0.984 | [7] 0.99 | [8] 0.975 | [9] 0.989 | [10] 0.984 | [11] 0.986 | [12] 0.99 | [13] 0.967 | [14] 0.972 | [15] 0.98 | [16] 0.962 | [17] 0.962 | [18] 0.98 | [19] 0.99 | [20] 0.984 | [21] 1.02 | [22] 0.966 | [23] 0.979 | [24] 1.02 | [25] 0.895 | [26] 0.927 | [27] 0.922 | [28] 1.08 | [29] 0.995 | [30] 0.981 | [31] 0.929 | [32] 0.954 | [33] 0.976 | [34] 0.986 | [35] 0.979 | [36] 1.07 | [37] 0.989 | [38] 0.983 | [39] 0.996 | [40] 0.981 | [41] 1.03 | [42] 0.957 | [43] 0.979 | [44] 0.938 | [45] 0.978 | [46] 0.984 | [47] 1 | [48] 0.988 | [49] 0.984 | [50] 0.974 | [51] 0.971 | [52] 1.07 | [53] 0.967 | [54] 1 | [55] 0.977 | [56] 0.985 | [57] 0.964 | [58] 0.986 | [59] 1.04 | [60] 1.05 | [61] 0.984 | [62] 0.973 | [63] 0.964 | [64] 0.949 | [65] 0.99 | [66] 0.984 | [67] 0.988 | [68] 0.994 | [69] 0.991 | [70] 0.982 | [71] 0.976
